Data: the supplement of paper PMC8728848
This is one part of a sample in which the strongest signals are shown more often than they occur.

Experiments:
Assay in all cases: glycan array binding signal (z-score within array); higher = stronger binding
Settings in all cases: glycan notation: IUPAC condensed, linker removed
[1] = biological target: Fuc(a1-2)Gal(b1-3)GalNAc(b1-4)[Neu5Ac(a2-3)]Gal(b1-4)Glc
Method in brief: (§1)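 The binding signal is a Z-score computed within each array and averaged over linkers. Arrays of the same protein sequence at different concentrations or buffers were also averaged together. Data originate from 3228 arrays in the Consortium for Functional Glycomics database, kept only where the protein sequence was available.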

[2] = biological target: Fuc(a1-2)Gal(b1-3)[Fuc(a1-4)]GlcNAc
Method in brief: as §1

[3] = biological target: Fuc(a1-2)Gal(b1-3)[Fuc(a1-4)]GlcNAc(b1-2)Man(a1-3)[Fuc(a1-2)Gal(b1-3)[Fuc(a1-4)]GlcNAc(b1-2)Man(a1-6)]Man(b1-4)GlcNAc(b1-4)GlcNAc
Method in brief: as §1

[4] = biological target: Fuc(a1-2)Gal(b1-4)Glc6S
Method in brief: as §1

[5] = biological target: Fuc(a1-2)Gal(b1-4)GlcNAc(b1-3)Gal(b1-4)GlcNAc(b1-3)Gal(b1-4)GlcNAc
Method in brief: as §1

[6] = biological target: Fuc(a1-2)Gal(b1-4)[Fuc(a1-3)]GlcNAc(b1-3)[Neu5Ac(a2-6)Gal(b1-4)GlcNAc(b1-6)]Gal(b1-4)Glc
Method in brief: as §1

[7] = biological target: Fuc(a1-2)Gal6S(b1-4)Glc6S
Method in brief: as §1

[8] = biological target: Fuc(a1-2)[Gal(a1-3)]Gal(b1-3)GlcNAc
Method in brief: as §1

[9] = biological target: Fuc(a1-2)[Gal(a1-3)]Gal(b1-3)GlcNAc(b1-3)GalNAc
Method in brief: as §1

[10] = biological target: Fuc(a1-2)[Gal(a1-3)]Gal(b1-4)GlcNAc(b1-2)Man(a1-3)[Fuc(a1-2)[Gal(a1-3)]Gal(b1-4)GlcNAc(b1-2)Man(a1-6)]Man(b1-4)GlcNAc(b1-4)GlcNAc
Method in brief: as §1

[11] = biological target: Fuc(a1-2)[Gal(a1-3)]Gal(b1-4)GlcNAc(b1-6)GalNAc
Method in brief: as §1

[12] = biological target: Fuc(a1-2)[GalNAc(a1-3)]Gal(b1-3)GlcNAc
Method in brief: as §1

[13] = biological target: Fuc(a1-3)[Gal(b1-4)]GlcNAc(b1-4)Gal(b1-4)[Fuc(a1-3)]GlcNAc(b1-4)Gal(b1-4)[Fuc(a1-3)]GlcNAc
Method in brief: as §1

[14] = biological target: Gal(a1-2)Gal
Method in brief: as §1

[15] = biological target: Gal(b1-3)GalNAc
Method in brief: as §1

[16] = biological target: Gal(b1-3)GlcNAc
Method in brief: as §1

[17] = biological target: Gal(b1-3)GlcNAc(b1-3)Gal(b1-4)GlcNAc(b1-6)[Gal(b1-3)GlcNAc(b1-3)]Gal(b1-4)Glc
Method in brief: as §1

[18] = biological target: Gal(b1-3)GlcNAc(b1-3)Gal(b1-4)[Fuc(a1-3)]GlcNAc(b1-6)[Gal(b1-3)GlcNAc(b1-3)]Gal(b1-4)Glc
Method in brief: as §1

[19] = biological target: Gal(b1-4)GalNAc(b1-3)[Fuc(a1-2)]Gal(b1-4)GlcNAc
Method in brief: as §1

[20] = biological target: Gal(b1-4)GlcNAc(b1-2)Man(a1-3)[Gal(b1-4)GlcNAc(b1-2)][GlcNAc(b1-4)]Man(b1-4)GlcNAc(b1-4)GlcNAc
Method in brief: as §1

[21] = biological target: Gal(b1-4)GlcNAc(b1-2)Man(a1-3)[GlcNAc(b1-2)Man(a1-6)]Man(b1-4)GlcNAc(b1-4)GlcNAc
Method in brief: as §1

[22] = biological target: Gal(b1-4)GlcNAc(b1-2)Man(a1-6)Man(b1-4)GlcNAc(b1-4)GlcNAc
Method in brief: as §1

[23] = biological target: Gal(b1-4)GlcNAc(b1-2)Man(a1-6)[GlcNAc(b1-2)Man(a1-3)]Man(b1-4)GlcNAc(b1-4)GlcNAc
Method in brief: as §1

[24] = biological target: Gal(b1-4)GlcNAc(b1-3)Gal(b1-4)GlcNAc
Method in brief: as §1

[25] = biological target: Gal(b1-4)GlcNAc(b1-3)Gal(b1-4)GlcNAc(b1-3)Gal(b1-4)GlcNAc
Method in brief: as §1

[26] = biological target: Gal(b1-4)GlcNAc(b1-3)Gal(b1-4)[Fuc(a1-3)GlcNAc(b1-6)]Gal(b1-4)Glc
Method in brief: as §1

[27] = biological target: Gal3S(b1-4)GlcNAc6S
Method in brief: as §1

[28] = biological target: Gal3S4S(b1-4)GlcNAc
Method in brief: as §1

[29] = biological target: Gal6S(b1-4)GlcNAc6S
Method in brief: as §1

[30] = biological target: GalNAc(b1-3)Gal(a1-4)Gal(b1-4)GlcNAc(b1-3)Gal(b1-4)Glc
Method in brief: as §1

[31] = biological target: GalNAc4S6S(b1-4)GlcNAc
Method in brief: as §1

[32] = biological target: GlcA(b1-3)GlcNAc
Method in brief: as §1

[33] = biological target: GlcNAc(b1-3)[GlcNAc(b1-4)][GlcNAc(b1-6)]GlcNAc
Method in brief: as §1

[34] = biological target: Kdn(a2-3)Gal(b1-3)GalNAc
Method in brief: as §1

[35] = biological target: Kdn(a2-3)Gal(b1-3)GlcNAc
Method in brief: as §1

[36] = biological target: Neu5Ac(a2-3)Gal(b1-3)GalNAc6S
Method in brief: as §1

[37] = biological target: Neu5Ac(a2-3)Gal(b1-4)GlcNAc(b1-2)Man(a1-3)[Neu5Ac(a2-3)Gal(b1-4)GlcNAc(b1-2)Man(a1-6)]Man(b1-4)GlcNAc(b1-4)[Fuc(a1-6)]GlcNAc
Method in brief: as §1

[38] = biological target: Neu5Ac(a2-3)Gal(b1-4)GlcNAc(b1-3)Gal(b1-4)[Fuc(a1-3)]GlcNAc
Method in brief: as §1

[39] = biological target: Neu5Ac(a2-6)Gal(b1-4)GlcNAc(b1-2)Man(a1-3)[Gal(b1-4)GlcNAc(b1-2)Man(a1-6)]Man(b1-4)GlcNAc(b1-4)GlcNAc
Method in brief: as §1

[40] = biological target: Neu5Ac(a2-6)Gal(b1-4)GlcNAc(b1-2)Man(a1-3)[GlcNAc(b1-2)Man(a1-6)]Man(b1-4)GlcNAc(b1-4)GlcNAc
Method in brief: as §1

[41] = biological target: Neu5Ac(a2-6)GlcNAc(b1-4)GlcNAc
Method in brief: as §1

[42] = biological target: Neu5Ac(b2-6)Gal(b1-4)GlcNAc
Method in brief: as §1

[43] = biological target: Neu5Gc(a2-6)GalNAc
Method in brief: as §1

B1: PRKCE (Homo sapiens), Q02156 (protein)
chain: MVVFNGLLKIKICEAVSLKPTAWSLRHAVGPRPQTFLLDPYIALNVDDSRIGQTATKQKTNSPAWHDEFVTDVCNGRKIELAVFHDAPIGYDDFVANCTIQFEELLQNGSRHFEDWIDLEPEGRVYVIIDLSGSSGEAPKDNEERVFRERMRPRKRQGAVRRRVHQVNGHKFMATYLRQPTYCSHCRDFIWGVIGKQGYQCQVCTCVVHKRCHELIITKCAGLKKQETPDQVGSQRFSVNMPHKFGIHNYKVPTFCDHCGSLLWGLLRQGLQCKVCKMNVHRRCETNVAPNCGVDARGIAKVLADLGVTPDKITNSGQRRKKLIAGAESPQPASGSSPSEEDRSKSAPTSPCDQEIKELENNIRKALSFDNRGEEHRAASSPDGQLMSPGENGEVRQGQAKRLGLDEFNFIKVLGKGSFGKVMLAELKGKDEVYAVKVLKKDVILQDDDVDCTMTEKRILALARKHPYLTQLYCCFQTKDRLFFVMEYVNGGDLMFQIQRSRKFDEPRSRFYAAEVTSALMFLHQHGVIYRDLKLDNILLDAEGHCKLADFGMCKEGILNGVTTTTFCGTPDYIAPEILQELEYGPSVDWWALGVLMYEMMAGQPPFEADNEDDLFESILHDDVLYPVWLSKEAVSILKAFMTKNPHKRLGCVASQNGEDAIKQHPFFKEIDWVLLEQKKIKPPFKPRIKTKRDVNNFDQDFTREEPVLTLVDEAIVKQINQEEFKGFSYFGEDLMP
Q: For B1, which “glycan array binding signal (z-score)” value [1] is on record?
A: The value was -0.414.

Q: What about the “glycan array binding signal (z-score)” value [2] of the same binder?
A: The value was -0.08.

Q: And the “glycan array binding signal (z-score)” value [3]?
A: Its value is 3.82.

Q: And the “glycan array binding signal (z-score)” value [4]?
A: Its value is 0.01.

Q: What about the “glycan array binding signal (z-score)” value [5] of the same binder?
A: Its value is -0.376.

Q: What about the “glycan array binding signal (z-score)” value [6] of the same binder?
A: Its value is -0.275.

Q: What about the “glycan array binding signal (z-score)” value [7] of the same binder?
A: Its value is 3.89.

Q: And the “glycan array binding signal (z-score)” value [8]?
A: The value was -0.168.

Q: What about the “glycan array binding signal (z-score)” value [9] of the same binder?
A: Its value is 0.498.

Q: What about the “glycan array binding signal (z-score)” value [10] of the same binder?
A: The value was -0.355.

Q: And the “glycan array binding signal (z-score)” value [11]?
A: The value was 4.32.

Q: And the “glycan array binding signal (z-score)” value [12]?
A: Its value is -0.107.

Q: And the “glycan array binding signal (z-score)” value [13]?
A: The value was -0.315.

Q: What about the “glycan array binding signal (z-score)” value [14] of the same binder?
A: The value was 0.035.

Q: And the “glycan array binding signal (z-score)” value [15]?
A: Its value is -0.389.

Q: And the “glycan array binding signal (z-score)” value [16]?
A: Its value is -0.364.

Q: What about the “glycan array binding signal (z-score)” value [17] of the same binder?
A: Its value is -0.234.

Q: What about the “glycan array binding signal (z-score)” value [18] of the same binder?
A: The value was -0.277.

Q: And the “glycan array binding signal (z-score)” value [19]?
A: The value was 0.061.

Q: And the “glycan array binding signal (z-score)” value [20]?
A: The value was -0.146.

Q: And the “glycan array binding signal (z-score)” value [21]?
A: The value was 2.61.

Q: And the “glycan array binding signal (z-score)” value [22]?
A: The value was -0.31.

Q: What about the “glycan array binding signal (z-score)” value [23] of the same binder?
A: Its value is 1.3.

Q: What about the “glycan array binding signal (z-score)” value [24] of the same binder?
A: Its value is -0.365.

Q: And the “glycan array binding signal (z-score)” value [25]?
A: The value was 0.155.

Q: What about the “glycan array binding signal (z-score)” value [26] of the same binder?
A: The value was -0.176.

Q: And the “glycan array binding signal (z-score)” value [27]?
A: The value was 6.34.

Q: And the “glycan array binding signal (z-score)” value [28]?
A: The value was 8.77.

Q: What about the “glycan array binding signal (z-score)” value [29] of the same binder?
A: The value was 3.2.

Q: What about the “glycan array binding signal (z-score)” value [30] of the same binder?
A: Its value is -0.217.

Q: And the “glycan array binding signal (z-score)” value [31]?
A: Its value is -0.211.

Q: And the “glycan array binding signal (z-score)” value [32]?
A: The value was -0.247.

Q: And the “glycan array binding signal (z-score)” value [33]?
A: The value was 4.39.

Q: And the “glycan array binding signal (z-score)” value [34]?
A: Its value is -0.132.

Q: What about the “glycan array binding signal (z-score)” value [35] of the same binder?
A: The value was -0.38.

Q: And the “glycan array binding signal (z-score)” value [36]?
A: Its value is -0.364.

Q: And the “glycan array binding signal (z-score)” value [37]?
A: The value was -0.386.

Q: And the “glycan array binding signal (z-score)” value [38]?
A: Its value is -0.192.

Q: What about the “glycan array binding signal (z-score)” value [39] of the same binder?
A: The value was 0.571.

Q: What about the “glycan array binding signal (z-score)” value [40] of the same binder?
A: Its value is 3.58.

Q: And the “glycan array binding signal (z-score)” value [41]?
A: The value was -0.318.

Q: And the “glycan array binding signal (z-score)” value [42]?
A: The value was -0.121.

Q: What about the “glycan array binding signal (z-score)” value [43] of the same binder?
A: Its value is -0.342.
